# Data as given in PubChem BioAssay.
# Unmarked numbers belong to inactive results. No rule for the calls is given here. Where a SMILES comes first, the peptide text is derived from it. The star is where a group is joined. Boc = CC(C)(C)OC(=O)*
# Molecular target: Pantothenate synthetase (Mycobacterium tuberculosis (strain ATCC 25618 / H37Rv)) (UniProt P9WIL5)
# Test: Coupled enzyme confirmation of inhibitors against recombinant Mtb PanC (AID 375);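 also: 0% = full reaction with vehicle and 100% = no enzyme background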
# Conditions: coupled enzyme assay; at 10 µM, active compounds read high
# Sequence of Pantothenate synthetase (Mycobacterium tuberculosis (strain ATCC 25618 / H37Rv)) (P9WIL5 whole entry, looked up): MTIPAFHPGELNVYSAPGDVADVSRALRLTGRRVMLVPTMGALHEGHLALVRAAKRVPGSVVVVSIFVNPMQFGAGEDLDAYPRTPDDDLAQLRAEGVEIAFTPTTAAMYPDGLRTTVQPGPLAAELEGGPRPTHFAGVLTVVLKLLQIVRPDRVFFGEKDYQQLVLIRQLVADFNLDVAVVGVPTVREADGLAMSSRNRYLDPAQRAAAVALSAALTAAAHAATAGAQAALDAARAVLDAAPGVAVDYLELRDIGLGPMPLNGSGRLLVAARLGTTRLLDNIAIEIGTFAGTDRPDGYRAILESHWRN
row,SMILES,inhibition [%]
1,Cc1ccc(O)c(-c2cc(C(=O)Nc3ccc(S(=O)(=O)N4CC(C)OC(C)C4)cc3)[nH]n2)c1 (stereo not given),5
2,CCN(C1CCCCC1)S(=O)(=O)c1ccc(S(=O)(=O)N2CCN(CCC#N)CC2)cc1,0
3,COc1ccc(-c2coc3c(CN4CCCCC4)c(O)c(CN4CCCCC4)c(O)c3c2=O)cc1,0
4,CCn1cc(C(=O)O)c(=O)c2cc(F)c(N3CCNCC3)cc21,0
5,Cc1cc(C)nc(N(C#N)CC(=O)N2CCC(C(N)=O)CC2)n1,1
6,CCOC(=O)N1CCC(N2C(=O)c3ccc(C(=O)NCc4ccco4)cc3C2=O)CC1,2
7,O=C1c2ccccc2C(=O)N1CCCCN1CCN(CCCCN2C(=O)c3ccccc3C2=O)CC1,5
8,O=C(Nc1ccc(NC(=O)c2ccco2)nc1)c1cccnc1,0
9,O=C(NCCc1ccccn1)c1ccc(COc2ccccc2)o1,0
10,CCCNC(=O)c1c(N)n(-c2cc(OC)cc(OC)c2)c2nc3ccccc3nc12,8
11,Cc1ccc(C(=O)N2CCN(C(=O)c3ccc(C)c(C)c3)C(C)C2)cc1C (stereo not given),7
12,Nc1c(N2CCCCC2)c(=O)[nH]c(=O)n1-c1ccccc1,0
13,Cc1nc(N2CCN(c3ncccn3)CC2)c2oc3ccccc3c2n1,2
14,CCOC(=O)CSC1=C(C#N)C(c2ccc(Cl)cc2)C(C(=O)OC)C(=O)N1 (stereo not given),0
15,Cc1csc(SCc2nc3sc4c(c3c(=O)[nH]2)CCC4)n1,0
16,CCCOc1ccccc1NC(=O)c1c(-c2ccccc2)noc1C,1
17,O=C1c2ccccc2C(=O)N1C/C=C/CN1C(=O)c2ccccc2C1=O,0
18,CCn1c(=O)cc(OCC(=O)Nc2nc(C)cs2)c2ccccc21,0
19,CCCN1C2=C(C(=O)CCC2)C(c2ccc(O)c(Br)c2)C2=C1CCCC2=O,0
20,CCOC(=O)C(C)C1(O)c2ccccc2-c2ncccc21 (stereo not given),0

row,SMILES,inhibition [%]
1,O=C(OCc1ccccc1F)c1ccc2c(c1)OCCO2,3
2,COc1ccc(C2=CC(=O)OC3(CCCCC3)O2)cc1,0
3,O=c1c[n+]([O-])c2ccccc2n1OCc1c(F)cccc1F,4
4,COc1ccc2nc3oc(C(=O)N4CCCCC4)cc3cc2c1,12
5,COc1ccc(N2Cc3ccccc3C2)cc1Cl,0
6,O=C(Nc1ccc2c(c1)OCO2)c1ccc(CN2CCOCC2)cc1,1
7,COc1ccc(NC(=O)C(C)NS(=O)(=O)c2ccc(NC(C)=O)cc2)cc1Cl (stereo not given),9
8,O=C1c2ccccc2C(=O)N1OCc1ccccc1,0
9,c1ccc2c(c1)ccc1nnc(-c3ccc4c(c3)OCO4)n12,2
10,CCN(CC)Cc1nc2c(c(=O)[nH]1)C1(CCCCC1)Cc1ccccc1-2,3
11,Cc1cc(C)c(NC(=O)CSc2nnc(-c3ccncc3)n2Cc2ccco2)c(C)c1,0
12,CC1CCN(CCCNC(=O)c2coc3nc4ccccc4nc23)CC1,1
13,COc1ccccc1S(=O)(=O)Cc1ccc(C(=O)N2CCN(c3ccc(C)cc3)C(C)C2)o1 (stereo not given),13
14,Cc1cc(C)cc(NC(=O)CN(C)S(=O)(=O)c2cnc[nH]2)c1,11
15,CC1Cc2nc(SCC(=O)Nc3ccc4c(c3)OCO4)n(-c3ccc(F)cc3)c(=O)c2S1 (stereo not given),0
16,CCOC(=O)C(C)Sc1nnc(Cc2cc(=O)[nH]c(=O)[nH]2)n1-c1ccc(Cl)cc1 (stereo not given),0
17,CC1CCc2nn(CC(=O)NCc3ccc(F)cc3)cc2C1 (stereo not given),7
18,COc1ccc(CNC(=O)c2cnc3n(c2=O)CCS3)cc1,0
19,CSCCC(NC(=O)OC(C)(C)C)C(=O)NC(CC(C)C)C(N)=O (stereo not drawn) (Boc-Met-Leu-NH2; configuration not given here),0
20,O=C(CN1CCOCC1)N1CCN(C(=O)CN2CCOCC2)CC1,6
